“And” between values parts separate entries of the source, which are not always exact repeats. Equal values may be shown once. Values without a mark were called inactive. Results filed as inconclusive are left out. The source made the active and inactive calls. Unless noted, calls come from the whole dose curve; as a rule, active = well fitted curve in the direction sought with a large enough effect in the repeat runs; inconclusive = weak or mixed curves; inactive = no such curve, though single readings can be large; an effect the other way counts as inactive or inconclusive.

A short description of test [1]: qHTS assay for small molecules that induce genotoxicity in human embryonic kidney cells expressing luciferase-tagged ATAD5 (AID 651632). Note: nearly all actives have a fitted effect of over 15% in size. Summed up:
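Reporter cells (HEK293T) express luciferase-tagged ATAD5, a protein that accumulates after DNA damage. Treat 16 hr at 37C/5% CO2, add Amplite, wait 30 min at RT, and read luminescence.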

Test [2] in a line: qHTS assay for small molecule agonists of the p53 signaling pathway - cell viability (AID 651633; calls by dose curve; note: nearly all actives have a fitted effect of over 30% in size; note: potency is the fitted concentration of half-maximal effect). Summed up: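 Viability counter-read: CellTiter-Glo luminescence (30 min, room temperature) in the same p53RE-bla plates. These plates had been exposed to compounds for 16 h at 37 C.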
Test [3] can be described thus: qHTS assay for small molecules that induce genotoxicity in human embryonic kidney cells expressing luciferase-tagged ATAD5 - cell viability (AID 651634; calls by dose curve; note: nearly all actives have a fitted effect of over 25% in size; note: potency is the fitted concentration of half-maximal effect). The method, boiled down:
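Seeding of 2,000 HEK293T ATAD5-luciferase cells per well preceded pin-tool compound transfer. Plates sat 15.5 hr at 37C under 5% CO2, then fluorescence was read after 30 min with CellTiter-Fluor.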

A short description of test [4]: qHTS assay for small molecule disruptors of the mitochondrial membrane potential - cell viability (AID 720634; calls by dose curve;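 note: human HepG2 liver cancer cells; series mostly up to about 83 µM; nearly all actives have a fitted effect of over 20% in size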). The method, boiled down: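 Measuring cytotoxicity alongside mitochondrial potential, the screen quantified ATP by luminescence in HepG2 cells after 1 hr compound incubation and a 30 min room-temperature CellTiter-Glo step.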
The nature of test [5]: qHTS assay to test for compound auto fluorescence at 590 nm (red) in HepG2 cells (AID 720674). Summed up: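 We screened compounds on adherent HepG2 cells, incubating them for an hour at 37 C in 5% CO2 before reading emission at 590 nm under 540 nm excitation; values reflect equivalence to Rose Bengal sodium fluorescence.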
Test [6] is described as follows: qHTS assay to test for compound auto fluorescence at 535 nm (green) in HepG2 cells (AID 720675).
A short description of test [7]: qHTS assay to test for compound auto fluorescence at 460 nm (blue) in HEK293 cells (AID 720678). The method, boiled down:
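Triamterene serves as the blue fluorophore standard. Compound signal at 405/460 nm is read in HEK293 wells (2,000 cells, 10% dialyzed FBS) after overnight treatment at 37C.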

Test [8] in a line: qHTS assay to test for compound auto fluorescence at 590 nm (red) in HEK293 cells (AID 720679). The method, boiled down:
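We plated HEK293 cells in 10% dialyzed FBS medium, let them adhere for 4-5 hr, then added 23 nL compound. Overnight at 37C and 5% CO2 preceded fluorescence measurement at 540/590nm.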

Test [9] in a line: qHTS assay for small molecule disruptors of the mitochondrial membrane potential (AID 720635). Note: potency is the fitted concentration of half-maximal effect. Summed up:
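Mitochondrial membrane potential tracked with Mito-MPS dye, red aggregates (ex 540/em 590 nm) against green monomers (ex 490/em 535 nm). Compound treatment 1 hr at 37C, dye 30 min in HepG2.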
% is set by controls: 0 for no effect and ±100 for the full control effect.

In the case of `CC(=O)O[C@@]12CO[C@@H]1C[C@H](O)[C@@]1(C)C(=O)[C@H](O)C3=C(C)[C@@H](OC(=O)[C@H](O)[C@@H](NC(=O)OC(C)(C)C)c4ccccc4)C[C@@](O)([C@@H](OC(=O)c4ccccc4)[C@H]21)C3(C)C`, the Potency entry in [1] and in test [2] was “inactive” each time. The Potency in test [3] is 11.9 nM (active) and 8.4 nM (active). Besides, the molecule was called inactive in test [4], in [5], in [6], in [7] and in test [8].

`Cc1nc2ccc(CN(C)c3ccc(C(=O)N[C@@H](CCC(=O)O)C(=O)O)s3)cc2c(=O)[nH]1`: the Potency entry in test [1], in [3] and in [9] was “inactive” each time. In addition, the Potency in [2] was 106 nM (active) and 150 nM (active). Moreover, the outcome in test [4], in test [5], in [6], in [7] and in [8] was inactive.

For the molecule `NC(CCC(=O)O)C(=O)O` (configuration not stated), the Potency result in test [1], in test [2] and in test [3] was “inactive” throughout. Besides, the molecule was called inactive in [4], in test [5], in [6], in test [7] and in [8].

As to `CCCCCCCCCC[N+](C)(C)[O-]`, the Potency entry in [1], in test [2] and in test [3] was “inactive” throughout. The call in test [4], in [5], in test [6], in test [7] and in [8] was inactive.

In the case of `C[N+]12CCC(CC1)C(OC(=O)C(O)(c1ccccc1)c1ccccc1)C2` (configuration not stated), the Potency entry in test [1], in test [2], in [3] and in test [9] was “inactive” in each case. Moreover, the outcome in test [4] was inactive. Besides, the fluorescence, % of fluorescein control in [6] was -0.0019% [at 18.6 µM]. The fluorescence, % of triamterene in [7] is 0.0716% [at 18.6 µM]. Besides, the fluorescence, % of fluorescent control in test [8] is -0.175% [at 18.6 µM].

As for `O=CN(CCO)CCO`, the Potency entry in test [1], in test [2] and in [3] was “inactive” each time. Besides, the outcome in test [4], in [5], in [6], in [7] and in [8] was inactive.

For the molecule `COc1ccccc1OCC1CNC(=O)O1` (configuration not stated), the Potency result in test [1], in test [3] and in test [9] was “inactive” throughout. Also, the result in [4], in [5], in [6], in [7] and in test [8] was inactive.

Turning to `Cc1c(N)c(=O)n(-c2ccccc2)n1C`, the Potency entry in [2], in test [3] and in test [9] was “inactive” each time. Besides, the molecule was classed as inactive in [4]. Also, the fluorescence, relative to Rose Bengal in test [5] was -0.0352% [at 18.6 µM]. Further, the fluorescence, % of fluorescein control in test [6] was 0.0089% [at 18.6 µM]. The fluorescence, % of triamterene in test [7] was 0.0036% [at 18.6 µM]. Besides, in test [8], the fluorescence, % of fluorescent control is 0.258% [at 18.6 µM].

Take `COc1ccnc(CS(=O)c2nc3cc(OC(F)F)ccc3[nH]2)c1OC` (configuration not stated): the Potency entry in test [1], in test [2], in [3] and in [9] was “inactive” in each case. Besides, the molecule was called inactive in [6], in [7] and in test [8].

For the molecule `CC[N+](C)(CC)CCOC(=O)C1c2ccccc2Oc2ccccc21`, the Potency entry in test [2] and in test [3] was “inactive” throughout. Besides, the result in test [4], in test [6], in [7] and in test [8] was inactive.

As for `CC1=C(C/C=C(\C)CCC[C@H](C)CCC[C@H](C)CCCC(C)C)C(=O)c2ccccc2C1=O`, the Potency entry in [1], in test [2] and in [3] was “inactive” each time. Moreover, the call in [4], in [6], in test [7] and in test [8] was inactive.

Regarding `C1CCC2=NCCCN2CC1`, the Potency entry in test [2], in test [3] and in test [9] was “inactive” each time. The molecule was called inactive in test [4], in [5], in test [6], in test [7] and in [8].

For `CCN(Cc1ccccc1)c1ccccc1`, the Potency result in [1], in [2] and in test [3] was “inactive” each time. Besides, the molecule was called inactive in test [4], in [6], in test [7] and in [8].

Consider `O=C1c2ccccc2C(=O)c2cc(O)ccc21`, for which the Potency entry in test [3] was “inactive”. Besides, in test [9], the Potency was 1.94 µM (active). For the same molecule, the molecule was called inactive in test [6], in test [7] and in test [8].

`COC(=O)C1=C(C)NC(C)=C(C(=O)OC(C)C)C1c1cccc2nonc12` (configuration not stated): the Potency entry in test [1] is “inactive”. The call in test [4] was inactive. Moreover, in test [6], the fluorescence, % of fluorescein control was 0.024% [at 18.6 µM]. In addition, the fluorescence, % of triamterene in test [7] was -0.009% [at 18.6 µM]. Besides, the fluorescence, % of fluorescent control in [8] was 0.0072% [at 18.6 µM].

In the case of `CC(=O)c1ccccc1[N+](=O)[O-]`, the Potency result in test [1], in test [2], in [3] and in test [9] was “inactive” throughout. The molecule was called inactive in test [5], in test [6], in test [7] and in test [8].

Consider `CNC(=O)Nc1ccc(Cl)c(Cl)c1`, for which the Potency entry in test [1], in test [2] and in test [3] was “inactive” throughout. Also, the outcome in [5], in test [6], in [7] and in test [8] was inactive.

As for `CC(C)c1ccc2ncccc2c1`, the Potency entry in [1] and in [3] was “inactive” each time. Also, the result in test [4], in [5], in test [6], in test [7] and in [8] was inactive.

As for `CC[N+](CC)(CC)CCOc1cccc(OCC[N+](CC)(CC)CC)c1OCC[N+](CC)(CC)CC`, the Potency result in test [1], in test [2] and in [3] was “inactive” each time. Also, the result in [5], in test [6], in test [7] and in [8] was inactive.

For `CN1CCC(=C2c3ccccc3CCc3cccnc32)CC1`, the Potency entry in test [1], in test [3] and in test [9] was “inactive” throughout. Moreover, the call in test [4], in test [5], in test [6], in test [7] and in test [8] was inactive.

The record behind these values is PubChem BioAssay (Tox21).
